# From PubChem BioAssay (NCATS)
# Results filed as inconclusive are left out. Calls of active or inactive are those of the source. Calls come from the whole dose curve.
# Target: Vitamin D3 receptor (Homo sapiens) (UniProt P11473)
# Assay: qHTS assay for small molecule antagonists of vitamin D receptor signaling (AID 588541);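 note: receptor activated by calcitriol during compound treatment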
# Conditions: HEK293T VDR-UAS-bla, beta-lactamase ratio, antagonist mode; series mostly up to 76.7 µM
# Source text: NIH Chemical Genomics Center [NCGC]
# U.S. Environmental Protection Agency [EPA]
# National Institutes of Environmental Health Sciences [NIEHS]
# National Toxicology Program [NTP]
# The Vitamin D receptor (VDR) is a member of nuclear hormone receptor superfamily and it plays a critical role in calcium homeostasis and bone metabolism. It plays a role in inducing cell differentiation, inhibiting cell growth and in thrombogenicity. So, VDR that mediates these effects represents a pharmacological target in prevention and treatment of hyperproliferative malignancies, such as cancer and psoriasis, cardiovascular, immunological, inflammatory and renal diseases etc.
# NCGC Assay Protocol Summary
# Using a beta-lactamase reporter-gene under control of Vitamin D receptor (VDR) response element, a cell-based assay [GeneBLAzer (VDR -UAS-bla assay developed by Invitrogen] was used to measure VDR ligands signaling. GeneBLAzer VDR -UAS-bla HEK293T cells were used with assay medium containing 2% charcoal-stripped FBS. The assay was performed in clear bottom black Greiner 1536-well plates. Library compounds were measured for their ability to inhibit the reporter gene activity. Compounds were screened in a titration series in 1536-well format. The fluorescence intensity (405 nm excitation, 460/530 nm emission) was measured using an EnVision plate reader. Data was normalized relative to 1-alpha,25-Dihydroxy vitaminD3 control (50 nM, 100%) and DMSO only wells (basal, 0%). Concentration-response titration points for each compound were fitted to the Hill equation yielding concentrations of half-maximal inhibition (IC50) and maximal response (efficacy) values.
# qHTS protocol for VDR beta-lactamase assay in antagonist mode
# [Step] [Parameter] [Value] [Description]
# 1. Reagent; 5 uL; 2000 cells/well
# 2. Incubation; 37 C for 5 hrs
# 4. Controls (DMSO); 23 nL,
# 5. Agonist (Stimulator); 1uL; 1-alpha,25-Dihydroxy vitaminD3 at 50 nM and 3 nM final concentrations
# 6. Incubation; 37 C for 16 hrs
# 7. Detection reagent; 1 uL of CCF4-dye
# 8. Incubation; RT for 2 hrs
# 9. Detection; Fluorescence; Envision plate reader
# Sequence of Vitamin D3 receptor (Homo sapiens) (P11473 whole entry, looked up): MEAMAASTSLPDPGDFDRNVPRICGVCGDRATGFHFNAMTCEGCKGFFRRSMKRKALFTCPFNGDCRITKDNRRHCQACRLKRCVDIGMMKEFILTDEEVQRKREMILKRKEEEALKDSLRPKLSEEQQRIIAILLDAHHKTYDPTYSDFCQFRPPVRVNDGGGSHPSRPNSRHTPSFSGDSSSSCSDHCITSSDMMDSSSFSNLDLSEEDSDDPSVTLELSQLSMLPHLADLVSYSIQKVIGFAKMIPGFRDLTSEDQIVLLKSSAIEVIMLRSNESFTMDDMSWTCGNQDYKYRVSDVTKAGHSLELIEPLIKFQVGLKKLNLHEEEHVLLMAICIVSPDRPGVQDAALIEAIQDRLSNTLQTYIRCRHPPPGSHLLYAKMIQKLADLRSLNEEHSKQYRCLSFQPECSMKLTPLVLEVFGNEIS
row,SMILES,outcome
1,C[Si](C)(C)O[Si](C)(C)C,inactive
2,CC(C)[C@@H]1CC[C@@H](C)C[C@H]1O,inactive
3,CC1=CC(=O)NS(=O)(=O)O1,inactive
4,N[C@@H](Cc1cc(I)c(Oc2ccc(O)c(I)c2)c(I)c1)C(=O)O,inactive
5,Nc1nccs1,inactive
6,C[C@H](CCC(=O)O)[C@H]1CC[C@H]2[C@@H]3CC[C@@H]4C[C@H](O)CC[C@]4(C)[C@H]3C[C@H](O)[C@]12C,inactive
7,CCCCC(CC)COS(=O)(=O)O (configuration not stated),inactive
8,c1ccc2ccccc2c1,inactive
9,OC[C@H]1O[C@@H]2O[C@H]3[C@H](O)[C@@H](O)[C@@H](O[C@H]4[C@H](O)[C@@H](O)[C@@H](O[C@H]5[C@H](O)[C@@H](O)[C@@H](O[C@H]6[C@H](O)[C@@H](O)[C@@H](O[C@H]7[C@H](O)[C@@H](O)[C@@H](O[C@H]1[C@H](O)[C@H]2O)O[C@@H]7CO)O[C@@H]6CO)O[C@@H]5CO)O[C@@H]4CO)O[C@@H]3CO,inactive
10,CCCCCCCCCCCCCCCCCC(=O)OC[C@@H](O)[C@H]1OC[C@H](O)[C@H]1O,inactive
11,CO/N=C(/C(=O)N[C@@H]1C(=O)N2C(C(=O)O)=C(COC(N)=O)CS[C@H]12)c1ccco1,inactive
12,Cc1ccc(S(=O)(=O)O)cc1C,inactive
13,Cc1ncc[nH]1,inactive
14,CC(C)(C)CC(C)(C)c1ccc(OCCO)cc1,inactive
15,CCCCO,inactive
16,ClC(Cl)Cl,inactive
17,CC[C@H]1OC(=O)[C@H](C)[C@@H](O[C@H]2C[C@@](C)(OC)[C@@H](O)[C@H](C)O2)[C@H](C)[C@@H](O[C@@H]2O[C@H](C)C[C@H](N(C)C)[C@H]2O)[C@](C)(O)C[C@@H](C)CN(C)[C@H](C)[C@@H](O)[C@]1(C)O,inactive
18,OB(O)O,inactive
19,CC1=CCC2CC1C2(C)C (configuration not stated),inactive

row,SMILES,outcome
1,Oc1cccc(O)c1O,inactive
2,O=P(O)(O)O,inactive
3,Nc1ccc(N=Nc2ccccc2)c(N)n1,inactive
4,CC(C)CCCCCCc1ccc(O)cc1,inactive
5,CCOC(C)OCC,inactive
6,NCCN,inactive
7,COC(=O)c1ccccc1O,inactive
8,CC/C=C\C/C=C\C/C=C\CCCCCCCC(=O)O,inactive
9,CO,inactive
10,C/C=C/C=C/C(=O)O,inactive
11,OCCOCCOCCO,inactive
12,OCC(O)CO,inactive
13,CCCCC,inactive
14,C=C(C)C1CC=C(C)CC1 (configuration not stated),inactive
15,CC(C)O,inactive
16,Oc1ccc(/C=C/c2cc(O)cc(O)c2)cc1,inactive
17,OCl,inactive
18,Nc1ncnc2c1ncn2[C@H]1CC[C@@H](CO)O1,inactive
